Results as given in PubChem BioAssay AID1159580 (chemical genetic matrix, 2015).
Values joined by “and” are separate entries in the source; they are usually repeats but may differ in a detail not shown here. Equal values may be shown once. Among all 5,500 compounds or so, about 2,000 (36%) were called active. Inconclusive results (about 18%) are left out. No stated cut-off is given here; in the data, active means normalized growth mostly below about 0.91 (no sharp cut-off); inconclusive means no clear call, values can overlap the other calls; inactive means mostly above about 0.92. This is one part of the list.

Experiment: chemical genetic growth profiling, strain panel (AID 1159580);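 further: tested at 20 µM; growth read once vehicle control cultures reached saturation at 30 °C; 1 = growth at the plate median or of vehicle wells; lower values mean less growth of the strain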
Settings: S. cerevisiae deletion strains, growth OD

Measured: normalized growth

COc1ccc2cc([C@H](C)C(=O)O)ccc2c1
active: locus YIL125W, strain kgd1, hits give low values 0.93
inactive: locus YAL013W, strain DEP1, hits give low values 1 | locus YAL021C, strain ccr4, hits give low values 0.943 | locus YAL026C, strain drs2, hits give low values 0.961 | locus YAL030W, strain snc1, hits give low values 0.981 | locus YAL040C, strain CLN3, hits give low values 1.07 | locus YBL061C, strain skt5, hits give low values 0.984 | locus YBR009C, strain hhf1, hits give low values 0.98 | locus YBR021W, strain FUR4, hits give low values 0.958 | locus YBR023C, strain chs3, hits give low values 0.987 | locus YBR171W, strain sec66, hits give low values 0.963 | locus YBR229C, strain ROT2, hits give low values 1 | locus YBR231C, strain swc5, hits give low values 0.996 | locus YBR279W, strain paf1, hits give low values 0.967 | locus YCL011C, strain gbp2, hits give low values 0.98 | locus YCL016C, strain dcc1, hits give low values 0.993 | locus YCL029C, strain bik1, hits give low values 0.999 | locus YCL061C, strain MRC1 (second series), hits give low values 0.994 | locus YCL061C, strain MRC1, hits give low values 0.974 | locus YCL069W, strain vba3, hits give low values 0.968 | locus YCR088W, strain abp1, hits give low values 0.972 | locus YDL005C, strain med2, hits give low values 0.96 | locus YDL035C, strain GPR1, hits give low values 0.984 | locus YDL040C, strain nat1, hits give low values 0.973 | locus YDL074C, strain BRE1, hits give low values 0.989 | locus YDL101C, strain DUN1, hits give low values 1.02 | locus YDL134C, strain PPH21, hits give low values 1 | locus YDL185W, strain tfp1, hits give low values 0.957 | locus YDL192W, strain arf1, hits give low values 0.985 | locus YDR001C, strain nth1, hits give low values 0.98 | locus YDR069C, strain doa4, hits give low values 0.963 | locus YDR101C, strain arx1, hits give low values 1.01 | locus YDR137W, strain rgp1, hits give low values 0.932 | locus YDR150W, strain NUM1, hits give low values 1.01 | locus YDR159W, strain sac3, hits give low values 0.926 | locus YDR162C, strain NBP2, hits give low values 0.99 | locus YDR195W, strain ref2 0.932 | locus YDR297W, strain sur2, hits give low values 0.978 | locus YDR318W, strain mcm21, hits give low values 0.996 | locus YDR334W, strain swr1, hits give low values 0.961 | locus YDR335W, strain msn5, hits give low values 0.988 | locus YDR363W, strain ESC2, hits give low values 0.979 | locus YDR388W, hits give low values 0.998 | locus YDR392W, strain spt3, hits give low values 0.842 | locus YDR502C, strain sam2, hits give low values 0.964 | locus YEL003W, strain gim4, hits give low values 0.951 | locus YEL037C, strain rad23, hits give low values 0.958 | locus YEL061C, strain CIN8 (second series), hits give low values 0.964 | locus YEL061C, strain CIN8, hits give low values 1 | locus YER002W, strain NOP16, hits give low values 0.969 | locus YER015W, strain faa2, hits give low values 0.978 | locus YER016W, strain bim1, hits give low values 0.976 | locus YER110C, hits give low values 0.992 | locus YER111C, strain swi4, hits give low values 0.966 | locus YER155C, strain BEM2 (second series), hits give low values 0.964 | locus YER155C, strain BEM2, hits give low values 0.975 | locus YER167W, strain BCK2, hits give low values 0.986 | locus YFR010W, strain ubp6, hits give low values 0.959 | locus YGL078C, strain dbp3, hits give low values 0.957 | locus YGL086W, strain mad1, hits give low values 0.98 | locus YGL167C, strain pmr1, hits give low values 0.977 | locus YGL173C, strain kem1, hits give low values 0.97 | locus YGL227W, strain vid30, hits give low values 0.98 | locus YGL240W, strain doc1, hits give low values 0.962 | locus YGL248W, strain PDE1, hits give low values 1 | locus YGL253W, strain hxk2, hits give low values 0.985 | locus YGR078C, strain PAC10, hits give low values 1 | locus YGR135W, strain pre9, hits give low values 0.984 | locus YGR229C, strain SMI1, hits give low values 0.999 | locus YGR252W, strain gcn5, hits give low values 0.933 | locus YHR013C, strain ard1, hits give low values 0.928 | locus YHR027C, strain rpn1, hits give low values 0.971 | locus YHR030C, strain SLT2, hits give low values 1.01 and 0.896 | locus YHR079C, strain IRE1 (second series), hits give low values 1 | locus YHR079C, strain IRE1, hits give low values 0.881 | locus YHR094C, strain hxt1, hits give low values 0.986 | locus YHR129C, strain ARP1, hits give low values 1.01 | locus YHR142W, strain chs7, hits give low values 0.965 | locus YHR200W, strain rpn10, hits give low values 0.982 | locus YIL066C, strain RNR3, hits give low values 1.01 | locus YIL073C, strain SPO22, hits give low values 1.03 | locus YIR030C, strain dcg1, hits give low values 0.995 | locus YJL092W, strain hpr5, hits give low values 0.959 | locus YJL095W, strain BCK1 (second series), hits give low values 0.987 | locus YJL095W, strain BCK1, hits give low values 1.04 and 0.918 | locus YJL115W, strain asf1, hits give low values 0.96 | locus YJL129C, strain trk1, hits give low values 0.9 | locus YJL134W, strain LCB3, hits give low values 1 | locus YJL154C, strain vps35, hits give low values 0.976 | locus YJL164C, strain tpk1, hits give low values 0.967 | locus YJL166W, strain qcr8, hits give low values 0.97 | locus YJL168C, strain set2, hits give low values 0.991 | locus YJL187C, strain SWE1 (second series), hits give low values 1.02 | locus YJL187C, strain SWE1, hits give low values 0.972 | locus YJR043C, strain POL32, hits give low values 0.981 | locus YJR066W, strain TOR1, hits give low values 0.845
